Data on one compound can be found in PubChem BioAssay AID896 (National Center for Advancing Translational Sciences (NCATS), 2007).

The other results are listed elsewhere or left out. Inconclusive results are not listed. Calls of active or inactive are those of the source. The call rests on the fitted dose curve; in most records, active means well fitted inhibition curve with a large enough effect in the main read-out, with a control signal flat; inconclusive means small, poorly fitted or top-dose-only effect, or a change in a side signal; inactive means no such curve, though single readings can be large or run the other way.

For this assay, the target named is Caspase-1 (Homo sapiens) (UniProt P29466). Nature of the assay: Confirmation Concentration-Response Assay for Allosteric/Competitive Inhibitors of Caspase-1. Conditions: purified caspase-1, fluorogenic substrate cleavage; series mostly up to 57.5 µM; activity change, negative = inhibition: at the top concentration. The text has this: NIH Molecular Libraries Screening Centers Network [MLSCN]
NIH Chemical Genomics Center [NCGC]
PI Name: Dr. James Wells,
Dr. Enrique Perez-Paya, Dr.Janice Williams, Dr. Dennis Wolan, a person
The caspases (Cysteine Aspartyl Protease) comprise a related family of 14 dimeric proteases that are critical mediators of apoptosis (programmed cell death) and inflammation. The caspases represent an important class of drug targets for stroke, ischemia, cancer and inflammatory diseases. […] One goal of this project was to identify compounds that act as allosteric inhibitors via stabilizing the procaspase form of the enzyme. […]
The biochemical assay was configured using purified caspase 1 at a high enzyme concentration to promote formation of the homodimers and thus facilitate the identification of allosteric inhibitors. […] After initiation of the assay with substrate the plates were rapidly read using an automated robotic system (Kalypsys, Inc.) to maintain consistent timing. […] Product formation was also measured after 1 hour. […]
Caspase 1 was prepared in buffer (50 mM HEPES pH 7.5, 50 mM KCl, 200 mM NaCl, 10 mM DTT, 0.1% CHAPS) at a concentration of 66.6 nM and 3 uL was dispensed to all wells using black solid Kalypsys 1536-well plates. […] The plates were then exposed using 405 nm excitation/520 nm emission filters for 4 sec and read at 20 sec intervals for 3 min. […]
As to `Cc1nc2c(C(=O)NCc3ccc4c(c3)OCO4)c[nH]n2c(=O)c1Cc1ccccc1F`, the “activity change, negative = inhibition” value was -18.4% (inactive).
